Data reported in PubChem BioAssay (NCI).
Values joined by “and” are separate entries in the source; they are usually repeats but may differ in a detail not shown here. Equal values may be shown once. The panel holds about 83,000 compounds, 20% with a hit somewhere; the sample as a whole holds those more often.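 In brief: 96-well plates, 48 h treatment, single concentration, percent growth endpoint.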

Experiments:
Experiment in all cases: NCI-60 one-dose screen, 48 h (100 = growth as untreated, 0 = no growth, -100 = all killed)
Settings in all cases: 10 µM unless noted; active means growth percent below 10; inactive means the rest
[1] = tested on: NCI-H23 lung
[2] = tested on: NCI-H226 lung
[3] = tested on: HOP-62 NSCLC
[4] = tested on: NCI-H460 lung
[5] = tested on: HOP-92 NSCLC
[6] = tested on: NCI-H522 lung
[7] = tested on: A549/ATCC NSCLC
[8] = tested on: 786-0 renal
[9] = tested on: COLO 205 colon
[10] = tested on: DU-145 prostate
[11] = tested on: K-562 leukemia
[12] = tested on: MALME-3M melanoma
[13] = tested on: MDA-MB-231 breast
[14] = tested on: RXF 393 renal
[15] = tested on: SF-268 CNS
[16] = tested on: SF-295 CNS
[17] = tested on: SF-539 CNS
[18] = tested on: UACC-257 melanoma
[19] = tested on: M14 melanoma
[20] = tested on: NCI-H322M lung

Measured: growth

COc1ccc2oc3cc(NCCN(C)C)ccc3c(=O)c2c1
inactive: [1] 112% and 83% | [2] 109% and 102% | [3] 88.2% and 54.1% | [4] 97.7% and 61.7% | [5] 88.2% and 82.1% | [6] 65.7% | [7] 95.2% and 73.8% | [8] 103% and 76.9% | [9] 84.3% and 47.7% | [10] 108% and 76.6% | [11] 66.7% and 43.2% | [12] 94.8% and 81.7% | [13] 83.5% and 73.6% | [14] 107% and 92.5% | [15] 104% and 82.7% | [16] 54.7% and 72.1% | [17] 80.7% and 84.2% | [18] 86.9% | [19] 96.5% and 76.7%

O=C(/C=C/C=C/c1ccc2c(c1)OCO2)N1CCCCC1
inactive: [1] 95.6% and 102% | [2] 104% and 95% | [3] 100% | [4] 109% and 113% | [5] 97.3% and 89.6% | [6] 115% and 81.1% | [7] 104% and 98.5% | [8] 103% and 57.4% | [9] 114% and 106% | [10] 119% and 110% | [11] 90.5% and 70.7% | [12] 108% and 214% | [13] 98.6% and 98% | [14] 105% and 110% | [15] 114% and 99.2% | [16] 85.4% and 107% | [17] 109% and 101% | [18] 114% and 106% | [19] 109% and 99.5%

Cc1ccc2cccc([N+](=O)[O-])c2n1
inactive: [1] 108% and 95% | [2] 101% | [3] 103% and 95.1% | [4] 117% and 107% | [5] 123% and 96.2% | [6] 90.2% and 93.8% | [7] 103% and 104% | [8] 118% and 98.3% | [9] 104% and 106% | [10] 116% and 109% | [11] 91% and 88.7% | [12] 99.1% and 108% | [13] 107% and 104% | [14] 119% and 110% | [15] 103% | [16] 108% and 110% | [17] 105% and 103% | [18] 102% and 107% | [19] 121% and 97.9%

CN(C=O)c1ccccc1
inactive: [1] 84.9% | [2] 75.3% | [3] 92.3% | [4] 102% | [5] 84.2% | [6] 92.9% | [7] 105% | [8] 97.1% | [9] 101% | [10] 103% | [11] 97.7% | [12] 87.3% | [13] 84.6% | [14] 105% | [15] 103% | [16] 92.8% | [17] 92.9% | [18] 103% | [19] 95.8%

CC(=O)Oc1cc(C)c(OC(C)=O)c(C)c1C
inactive: [1] 97.3% | [2] 101% | [20] 112% | [3] 102% | [5] 112% | [6] 103% | [7] 107% | [8] 108% | [9] 121% | [10] 105% | [11] 90.9% | [12] 91.4% | [13] 91.4% | [14] 125% | [15] 107% | [16] 107% | [17] 101% | [18] 105% | [19] 112%

COC(=O)c1nc(=S)[nH]c(C(=O)OC)c1C(=O)c1ccc(OC)cc1
inactive: [1] 97.4% | [2] 90.7% | [3] 123% | [5] 95.9% | [6] 101% | [7] 118% | [8] 113% | [9] 117% | [10] 117% | [11] 106% | [12] 97.5% | [13] 100% | [14] 108% | [15] 112% | [16] 99.6% | [17] 99.3% | [18] 109% | [19] 108%
